Structures are written as SMILES. ± gives the standard deviation of the averaged measurements.

Experimental findings from the supplement of paper PMC11628255, “Interference of metal ions on the bioluminescent signal of firefly, Renilla, and NanoLuc luciferases in high-throughput screening assays” (Frontiers in Chemistry, 2024) are described below.

In this experiment the test system is NanoLuc luciferase (NLuc). Briefly: residual bioluminescent signal relative to negative control without GSH; higher = less interference (more residual luciferase signal). The settings on record: screening conditions buffer. As to the method: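 Selected metal salts at 3-4 concentrations tested on purified FLuc, NLuc or RLuc in screening buffer with 0, 0.2 or 2 mM glutathione added; 10 min enzyme pre-incubation at RT, luminescence 10 min after substrate. Signal normalised to negative control without GSH (% N_VALUE); triplicate wells.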

[1] abbreviates: metal salt concentration 1 mM, glutathione 0 mM.
[2] abbreviates: metal salt concentration 1 mM, glutathione 0.2 mM.
Setting [3] is: metal salt concentration 1 mM, glutathione 2 mM.
[4] abbreviates: metal salt concentration 0.001 mM, glutathione 0 mM.
[5] abbreviates: metal salt concentration 0.001 mM, glutathione 0.2 mM.
[6] abbreviates: metal salt concentration 0.001 mM, glutathione 2 mM.

For `O=[N+]([O-])[O-].O=[N+]([O-])[O-].[Cu+2]` [copper(II) nitrate], the residual bioluminescent signal came to 104 ± 4.1% (metal salt concentration 0.0005 mM, glutathione 0 mM); 106 ± 5.4% (metal salt concentration 0.0005 mM, glutathione 0.2 mM); 89.3 ± 3.6% (metal salt concentration 0.0005 mM, glutathione 2 mM); 101 ± 7.7% (metal salt concentration 0.017 mM, glutathione 0 mM); 104 ± 6.7% (metal salt concentration 0.017 mM, glutathione 0.2 mM); 92.9 ± 4.8% (metal salt concentration 0.017 mM, glutathione 2 mM). Moreover, the residual bioluminescent signal is 86.4 ± 3.7% (metal salt concentration 0.02 mM, glutathione 0 mM); 98 ± 2.7% (metal salt concentration 0.02 mM, glutathione 0.2 mM); 84.1 ± 2.6% (metal salt concentration 0.02 mM, glutathione 2 mM); 0.661 ± 0.17% under setting [1]; 1.03 ± 0.57% under setting [2]; 68.9 ± 7.9% under setting [3].

Regarding `O=[N+]([O-])[O-].[Ag+]` [silver nitrate], the residual bioluminescent signal by setting is: under setting [4], 98.9 ± 6.8%; under setting [5], 102 ± 1.4%; under setting [6], 90.9 ± 4.7%; (metal salt concentration 0.0114 mM, glutathione 0 mM) 15.6 ± 8%; (metal salt concentration 0.0114 mM, glutathione 0.2 mM) 106 ± 1.6%; (metal salt concentration 0.0114 mM, glutathione 2 mM) 85.33 ± 0.82%. Also, the residual bioluminescent signal came to 2.78 ± 0.95% (metal salt concentration 0.05 mM, glutathione 0 mM); 107 ± 4.8% (metal salt concentration 0.05 mM, glutathione 0.2 mM); 85.7 ± 1% (metal salt concentration 0.05 mM, glutathione 2 mM); 3.17 ± 0.68% under setting [1]; 15.2 ± 5.5% under setting [2]; 82.48 ± 0.71% under setting [3].

On to `O=[N+]([O-])[O-].O=[N+]([O-])[O-].[Zn+2]` [zinc nitrate], for which the residual bioluminescent signal runs as follows: under setting [4], 98.9 ± 6.3%; under setting [5], 103 ± 6.2%; under setting [6], 89.6 ± 2.3%; (metal salt concentration 0.174 mM, glutathione 0 mM) 50.9 ± 6%; (metal salt concentration 0.174 mM, glutathione 0.2 mM) 72.7 ± 2.8%; (metal salt concentration 0.174 mM, glutathione 2 mM) 77.5 ± 7.3%. Further, the residual bioluminescent signal runs as follows: under setting [1], 34.2 ± 8.5%; under setting [2], 42.1 ± 1.7%; under setting [3], 63.9 ± 1.7%; (metal salt concentration 5 mM, glutathione 0 mM) 5.95 ± 1.4%; (metal salt concentration 5 mM, glutathione 0.2 mM) 7.9 ± 2.7%; (metal salt concentration 5 mM, glutathione 2 mM) 12.4 ± 2.1%.
